PubChem BioAssay (EPA / NIEHS)
Calls of active or inactive are those of the source. The calls were made as follows: active = hit-call score of the fitted dose curve at least 0.9, where 1 is the maximum; inconclusive = response in the unintended direction; inactive = score below 0.9. Peptide text beside a SMILES is read from it.

These compounds were tested against Peroxisome proliferator-activated receptor gamma (Homo sapiens) (UniProt P37231) (assay: OT_PPARg_PPARgSRC1_1440: Odyssey Thera (OT) 24-hour Protein-Complementation Assay for Peroxisome Proliferator-activated Receptor Gamma/ SRC-1 Co-activator (AID 2283388);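 also: nuclear to cytoplasmic ratio of reconstituted Venus YFP fluorescence in fixed imaged cells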).
Description: OT_PPARg_PPARgSRC1_1440 is a cell-based assay that uses HEK293T, a human kidney cell line, with measurements taken at 24 hours after chemical dosing in a 384-well plate.OT_PPARg_PPARgSRC1_1440 is one of one assay component(s) measured or calculated from the OT_PPARg_PPARgSRC1_1440 assay. It is designed to make measurements of protein fragment complementation, a form of binding reporter, as detected with fluorescence intensity signals by Protein-fragment Complementation technology.Data from the assay component OT_PPARg_PPARgSRC1_1440 was analyzed into 1 assay endpoint. This assay endpoint, OT_PPARg_PPARgSRC1_1440, was analyzed in the positive analysis fitting direction relative to DMSO as the negative control and baseline of activity. Using a type of binding reporter, measures of receptor for gain-of-signal activity can be used to understand the binding at the pathway-level as they relate to the gene PPARG. Furthermore, this assay endpoint can be referred to as a primary readout, because the performed assay has only produced 1 assay endpoint. To generalize the intended target to other relatable targets, this assay endpoint is annotated to the nuclear receptor intended target family, where the subfamily is non-steroidal.
The OT PPARg/SRC-1 assay assessed receptor-chemical interactions using a rapidly maturing, intensely fluorescent mutant of YFP known as Venus, rationally dissected into two separate fragments. The fragments were obtained as follows: first, fragments coding for YFP1 and YFP2 (corresponding to amino acid residues 1-158 and 159-239 of the full length YFP, respectively) were generated by oligonucleotide synthesis (Blue Heron Biotechnology), and then PCR mutagenesis was used to generate the mutant fragments IFP1 and IFP2. Fusion constructs were transfected into HEK293T cells with a (Gly4Ser)2 linker between the PPARg/SRC-1 and YFP fragment genes to facilitate complementation when interacting proteins bring fragments into close proximity. The construct is transiently transfected in HEK293T cells 48 hours prior to treatment with test compounds. Cells are seeded into optical quality 384-well poly-D-lysine coated plates in MEM alpha medium (Invitrogen) supplemented with 10 percent FBS (Gemini Bio-Products) 1 percent penicillin and 1 percent streptomycin, and grown in 37C incubator equilibrated to 5 percent CO2. Cells are allowed to adhere for 24 hours prior to treatment with compounds of interest or controls for 24 hours. Cells are fixed in 4 percent formaldehyde and stained with Draq5 (BioStatus) to identify cells and subcellular compartment boundaries prior to signal detection. 8 Images per well were acquired on an Evotec Opera at 2 wavelengths (488 and 635nm), and the ratio of fluorescence in the nucleus relative to fluorescence in the cytoplasm (N/C Ratio) in the 488nm channel was calculated for a minimum of 350 cells per image.

Sequence of Peroxisome proliferator-activated receptor gamma (Homo sapiens) (P37231 whole entry, looked up, the tested form may be a part): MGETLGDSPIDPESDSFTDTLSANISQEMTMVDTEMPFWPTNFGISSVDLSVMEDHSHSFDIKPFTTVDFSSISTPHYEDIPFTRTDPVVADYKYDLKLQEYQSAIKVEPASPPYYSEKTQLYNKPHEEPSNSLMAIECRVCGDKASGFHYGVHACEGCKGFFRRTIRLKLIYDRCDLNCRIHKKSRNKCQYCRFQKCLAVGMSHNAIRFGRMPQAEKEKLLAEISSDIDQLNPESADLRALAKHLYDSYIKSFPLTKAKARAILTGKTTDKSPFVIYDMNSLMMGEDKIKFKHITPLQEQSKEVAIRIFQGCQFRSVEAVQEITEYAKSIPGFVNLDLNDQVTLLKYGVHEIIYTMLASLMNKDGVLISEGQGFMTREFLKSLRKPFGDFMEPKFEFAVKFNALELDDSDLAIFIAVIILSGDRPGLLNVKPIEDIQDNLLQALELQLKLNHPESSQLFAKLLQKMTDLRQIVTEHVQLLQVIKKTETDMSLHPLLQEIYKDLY

Row | Compound | outcome | AC50
1 | CC(C)=CCCC(C)=CC#N | inactive | 
2 | COc1ccc(C(=O)c2ccccc2)c(O)c1 | inactive | 
3 | CC(C)COC(=O)CC(C(=O)OCC(C)C)S(=O)(=O)O (stereo not given) | inactive | 
4 | CCCCOCCOC(=O)COc1ccc(Cl)cc1Cl | inactive | 
5 | O=c1c(O)c(-c2ccc(O)cc2O)oc2cc(O)cc(O)c12 | inactive | 
6 | O=C(OCc1ccccc1)c1ccc(O)cc1 | inactive | 
7 | C1CNCCN1 | inactive | 
8 | CCC(C)(O)CCCC(C)C (stereo not given) | inactive | 
9 | COC(=O)c1ccccc1C | inactive | 
10 | CCCCCCOC(=O)CCCCC(=O)OCCCCCC | inactive | 
11 | CCCCC/C=C\C/C=C\CCCCCCCC(=O)O | inactive | 
12 | COC(=O)[C@H](Cc1ccccc1)NC(=O)[C@@H](N)CC(=O)O (H-Asp-Phe-OMe) | inactive | 
13 | C=C1C[C@H]2[C@@H]3C=C(C)C4=CC(=O)CC[C@]4(C)[C@H]3CC[C@]2(C)[C@@]1(OC(C)=O)C(C)=O | inactive | 
14 | CCCCCCO | inactive | 
15 | CC(=O)c1ccccc1O | inactive | 
16 | CCCCCC[C@@H](O)C/C=C\CCCCCCCC(=O)OCC(O)CO (stereo not given in full) | inactive | 
17 | CC(C)c1cc(C(C)C)cc(C(C)C)c1 | inactive | 
18 | CCc1occc(=O)c1O | inactive | 
19 | CCN1CN(CC)CN(CC)C1 | inactive | 
20 | Cc1cc(C)n(CO)n1 | inactive | 

Row | Compound | outcome | AC50
21 | O=C(O)c1cc(O)c2ccccc2c1O |  | 73.2 µM (active)
22 | O=C(O)/C=C/c1ccccc1 | inactive | 
23 | CCCCc1ccc(Cl)cc1 | inactive | 
24 | CCCCCCCCCCCCCCCCCCOS(=O)(=O)O | inactive | 
25 | CCOC(=O)c1ccccc1C | inactive | 
26 | CCCCNC(=S)NCCCC | inactive | 
27 | CC1=CCC2CC1C2(C)C (stereo not given) | inactive | 
28 | CCCCCCCO | inactive | 
29 | CC12CCC(CC1)C(C)(C)O2 | inactive | 
30 | CCCCCCCCCCCCCC(=O)OC(C)C | inactive | 
31 | O=C(O)C1CCC(C(=O)O)CC1 (stereo not given) | inactive | 
32 | CC(=O)OC(C)c1ccccc1 (stereo not given) | inactive | 
33 | CN(C)Cc1cc(CN(C)C)c(O)c(CN(C)C)c1 | inactive | 
34 | CC(C)(C)N | inactive | 
35 | C=CCOC(=O)c1ccc(C(=O)OCC=C)c(C(=O)OCC=C)c1 | inactive | 
36 | Nc1ccc(C(=O)O)cc1 | inactive | 
37 | CCCCNS(=O)(=O)c1ccc(C)cc1 | inactive | 
38 | CC(C)(C)NC(=O)[C@H]1CC[C@H]2[C@@H]3CC[C@H]4NC(=O)C=C[C@]4(C)[C@H]3CC[C@]12C | inactive | 
39 | CC(C)(C)C1CCC(=O)CC1 | inactive | 
40 | CCCCCCCCCCCC(=O)N(C)CC(=O)O | inactive | 
